Assay results taken from PubChem BioAssay (NCI).
The panel holds about 83,000 compounds, 20% with a hit somewhere; the sample as a whole holds those more often.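 Testing used 96-well plates and a 48-hour single-concentration exposure. Example: -40 means 40% of the starting cells died.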 Unmarked numbers belong to inactive results. The source made the active and inactive calls.

Each compound was assayed on NCI-H23 lung (assay: NCI-60 one-dose screen, 48 h (100 = growth as untreated, 0 = no growth, -100 = all killed)). Settings: 10 µM unless noted.
Procedure: Growth inhibition of the NCI-H23 human Non-Small Cell Lung tumor cell line is measured as a screen for anti-cancer activity. Cells are grown in 96 well plates and exposed to the test compound for 48 hours. Compounds are tested at a single concentration, which is 10^-5 M for most compounds. The reported endpoint is percent growth (GI% or GIPRCNT), where numbers from 0 - 100% represent growth inhibition, and numbers from -100% - 0 represent cell death. For example, a value of 40 represents 60% growth inhibition. A value of 0 means no net growth occurred over the course of the experiment. A value of -40 indicates 40% of cells at the beginning of the experiment died by the end of the experiment. A value of -100 means all cells are dead at the end of the experiment.
NCI-60 Human Tumor Cell Lines Screen was performed using the standard one-dose NCI protocol, which is described in more detail at https://dtp.cancer.gov/discovery_development/nci-60/default.htm.
Compounds with GIPRCNT values below 10 were considered active. Activity score was based on GIPRCNT using the following formula: […]
Score is 0 for GIPRCNT values of 100 or above, 50 for GIPRCNT values of 0, and 100 for GIPRCNT values of -100.

Row | Structure (SMILES) | growth
1 | Cc1nn(-c2ccc(Cl)cc2)c2nc3c(nc12)c(=O)oc1ccccc13 | 100%
2 | COc1ccc(Nc2nccc(N3CCN(c4c5ccc(Cl)cc5nc5ccc(OC)cc45)CC3)n2)cc1 | 95.7%
3 | CC/C(=C\c1ccc(N(C)C)cc1)c1nc2ccccc2c(=O)[nH]1 | 121%
4 | Cc1cc(C(=O)O)c(C)cc1C(=O)O | 107%
5 | COc1cc(OC)c2sc(-c3ccc(-n4cncc4-c4ccc(N)cc4)cc3)nc2c1 | 101%
6 | CCOC(=O)C1=NN(c2ccc(Cl)cc2)C2C3N(c4ccc(Cl)cc4)N=C(C(=O)OCC)N3c3ccccc3N12 (stereo not given) | 87%
7 | CCN1C2=C(SC(=S)C1=C1SC(C(=O)OC)=C(C(=O)OC)S1)SC(=Nc1ccc(OC)cc1)C2=O | -42.5% (active)
8 | O=C(Nc1nc2ccccc2s1)c1cc(-c2ccc(F)cc2)n2nc(-c3ccccc3)cc2n1 | 68.7%
9 | O=C(c1ccccc1)c1ccco1 | 99.2%
10 | O=C(Nc1ccncc1)C(=O)c1cn(S(=O)(=O)c2cccc(F)c2)c2ccccc12 | 34%
11 | Cc1cc(NC(=O)c2ccc(N)cc2)ccc1N=Nc1ccc2c(O)c(N=Nc3ccc(Cl)c(S(=O)(=O)O)c3)c(S(=O)(=O)O)cc2c1 | 69.9%
12 | CCCOc1ccc2c(c1)CC[C@@H]1[C@@H]2CC[C@@]2(C)[C@H]1CC[C@]2(C)O | 93.2%
13 | CCCCCCCCCCCCNc1ncnc2[nH]ncc12 | 51.1%
14 | N=c1ccn2c(n1)O[C@@H]1[C@@H](O)[C@H](CO)O[C@@H]12 | 33.3%
15 | COc1c(O)cc2oc3cc(O)c(CC=C(C)C)c(O)c3c(=O)c2c1C/C=C(\C)CCC=C(C)C | 33.5%
16 | CSc1ccc2c(c1)N(CCC1CCCCN1C)c1ccccc1S2 (stereo not given) | 83.9%
17 | COc1ccc2c(c1)nc(N)c1c3cc(OC)c(OC)cc3cn21 | 56.1%
18 | O=[N+]([O-])c1ccc(N/N=C/c2c(O)ccc3ccccc23)nc1 | 61.4%
19 | O=C(NCCCO)c1cc(Cl)ccc1O | 8.32% (active)
20 | COc1cc(C(=O)/C=C/c2cccnc2Nc2ccccc2)cc(OC)c1OC | -35.3% (active)

Row | Structure (SMILES) | growth
21 | Cn1cc(-c2nc(-c3c[nH]c4ncccc34)cs2)c2cccnc21 | 63.1%
22 | CCOc1cccc(C2CC(=O)Nc3cc4c(cc32)OCO4)c1 (stereo not given) | 77.9%
23 | CC(C)(C)c1ccc(S(=O)(=O)O)s1 | 115%
24 | COc1cc(/C=C/C(=O)Nc2ccc3c(c2)/C(=C\c2cccn2C)C(=O)N3)cc(OC)c1OC | 57%
25 | CC1=NN(c2ccccc2Cl)C(=O)/C1=C\c1cn(S(=O)(=O)c2ccc(C)cc2)c2ccccc12 | 83.9%
26 | COc1ccc(C2CC(c3ccc(OC)c(OC)c3)=NN2C(=O)c2cc(OC)c(OC)c(OC)c2)cc1 (stereo not given) | 46.6%
27 | CCOC(=O)c1cc(-c2cccnc2)nc2c(Cl)cc(Cl)cc12 | 89.6%
28 | Fc1ccc([C@@H]2CCNC[C@H]2COc2ccc3c(c2)OCO3)cc1 | 82.5%
29 | c1ccc(-n2nnnc2-c2cccc3ccccc23)cc1 | 52.1%
30 | O=C(Nc1ccc(Oc2ccc(NC(=O)Nc3ccc([N+](=O)[O-])cc3)cc2)cc1)Nc1ccc([N+](=O)[O-])cc1 | -17.8% (active)
31 | O=C(Nc1nc(-c2ccccc2)cs1)c1cc(O)c(O)c(O)c1 | 59.6%
32 | COC(=O)c1ccc2c(c1)nc(-c1ccc(O)c(OC)c1)n2-c1cc(C(C)(C)C)[nH]n1 | 93.3%
33 | COC(=O)CCC1=C(C)C(C)=N/C1=C\c1[nH]c(-c2ccc[nH]2)cc1OC | 0.999% (active)
34 | OC(Cc1cccnc1)c1ccccc1 (stereo not given) | 103%
35 | O=C(CSc1nc2c(n1Nc1ccccc1)-c1ccccc1SC2)Nc1nc(-c2ccc(Cl)cc2)cs1 | 53%
36 | Cc1nc2c(O)cccc2cc1CO | 94.9%
37 | CCN(CC)CCNc1ccc(Cl)cc1Cl | 101%
38 | Nc1ccc2c3c(cccc13)-c1ccccc1-2 | 97.7%
39 | COc1ncc(-c2ccc3nccc(C#CCN4CCN(S(C)(=O)=O)CC4)c3c2)cc1NS(=O)(=O)c1ccc(F)cc1F | 6.7% (active)
40 | CC1=C(C(=O)Nc2ccccc2)C(c2ccc3c(c2)OCCO3)NC(=O)N1 (stereo not given) | 101%
